Assay [1] is described as follows: TOX21_p53_BLA_p2_viability: Viability Assessment in the Tox21 HCT-116 p53 Agonism Beta-lactamase Assay, Phase 2 (AID 2283591).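 Also: compound exposure lasted 16 h at 37 °C; actives lower the ATP signal meaning cytotoxicity.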 Summed up:
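Cytotoxicity readout: CellTiter-Glo ATP luminescence, 30 min at room temperature, after the beta-lactamase read. Cells were HCT116 exposed 16 h at 37C to compounds pin-transferred at 217-fold dilution from DMSO stocks.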

Assay [2] can be described thus: TOX21_p53_BLA_p3_viability: Viability Assessment in the Tox21 HCT-116 p53 Agonism Beta-lactamase Assay, Phase 3 (AID 2283593).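 Also: cells exposed to compound for 16 h before reading.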 Summed up:
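Cellular ATP was quantified by CellTiter-Glo luminescence, read after 30 min at room temperature. Beforehand, HCT116 cells (4000/well) received compound 5 h post-seeding, 217-fold diluted from DMSO, then incubated 16 h at 37C.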

Assay [3] in a line: TOX21_p53_BLA_p4_viability: Viability Assessment in the Tox21 HCT-116 p53 Agonism Beta-lactamase Assay, Phase 4 (AID 2283597).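 Also: hits lower the luminescence signal meaning cytotoxicity.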 The method, boiled down:
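Viability is taken as cellular ATP: after 16 h compound exposure of HCT116 cells and a 2 h room-temperature CCF4-AM substrate step, CellTiter-Glo reagent is added and luminescence is measured 30 min later.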

Assay [4] deals with Cellular tumor antigen p53 (Homo sapiens) (UniProt P04637). The experiment in a line: TOX21_p53_BLA_p5_ratio: Tox21 HCT-116 p53 Agonism Beta-lactamase Assay, Ratio, Phase 5 (AID 2283599). The method, boiled down:
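Beta-lactamase reporter ratio (blue 460 nm over green 530 nm, 405 nm excitation) after 2 h CCF4-AM loading, in HCT-116 cells exposed 16 h at 37 C to compounds pinned at 217-fold dilution. Increases relative to DMSO baseline scored.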

The target is the same in assay [5]. Description: TOX21_p53_BLA_p3_ratio: Tox21 HCT-116 p53 Agonism Beta-lactamase Assay, Ratio, Phase 3 (AID 2283596). Summed up:
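Cells were seeded at 4000/well, rested 5 h at 37C, then dosed with DMSO compound solutions (217-fold dilution) for 16 h. CCF4-AM substrate was loaded for 2 h at room temperature, and the 460/530 nm emission ratio was fitted for gain of signal versus DMSO.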

A short description of assay [6]: TOX21_p53_BLA_p5_viability: Viability Assessment in the Tox21 HCT-116 p53 Agonism Beta-lactamase Assay, Phase 5 (AID 2283600). Summed up:
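Viability is taken from cellular ATP content, measured by luciferase luminescence in the same wells after the beta-lactamase ratio read. Cells are seeded at 4000 per well and exposed to DMSO-dissolved compounds, diluted 217-fold, for 16 h.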

Assay [7] deals with Cellular tumor antigen p53 (Homo sapiens) (UniProt P04637). The experiment in a line: TOX21_p53_BLA_p4_ratio: Tox21 HCT-116 p53 Agonism Beta-lactamase Assay, Ratio, Phase 4 (AID 2283601). The method, boiled down: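 Signal is the blue/green (460nm/530nm) ratio of cleaved versus uncleaved CCF4-AM substrate, read after 2 h substrate loading. Cells were HCT116 carrying the p53-responsive beta-lactamase reporter, dosed 16 h at 37C, 5% CO2; CellTiter-Glo measured in parallel.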
Cellular tumor antigen p53 (Homo sapiens), sequence (P04637 whole entry, looked up): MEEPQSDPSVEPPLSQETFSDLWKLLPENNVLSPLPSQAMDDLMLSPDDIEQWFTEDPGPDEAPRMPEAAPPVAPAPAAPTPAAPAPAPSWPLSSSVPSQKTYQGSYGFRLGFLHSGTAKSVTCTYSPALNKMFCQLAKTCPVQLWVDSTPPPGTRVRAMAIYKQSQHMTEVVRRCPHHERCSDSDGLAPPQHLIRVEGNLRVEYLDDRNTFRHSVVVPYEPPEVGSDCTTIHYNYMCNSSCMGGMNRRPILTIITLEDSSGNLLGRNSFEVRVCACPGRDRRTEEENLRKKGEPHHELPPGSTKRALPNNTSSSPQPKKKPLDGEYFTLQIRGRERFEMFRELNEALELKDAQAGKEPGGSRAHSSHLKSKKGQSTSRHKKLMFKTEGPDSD

The structures appear in SMILES notation. Records with an inconclusive call do not appear. Calls of active or inactive are those of the source. The calls were made as follows: active = hit-call score of the fitted dose curve at least 0.9, where 1 is the maximum; inconclusive = response in the unintended direction; inactive = score below 0.9.

Take `CC(=O)CCC(C)=O`: the outcome in assay [1], in assay [2], in assay [3] and in assay [4] was inactive.

Regarding `C[C@@H]1O[C@@H](O[C@@H]2C=C3CC[C@@H]4[C@H](CC[C@]5(C)[C@@H](c6ccc(=O)oc6)CC[C@]45O)[C@@]3(C)CC2)[C@H](O)[C@H](O)[C@H]1O`, the AC50 in assay [1] is 9.27 nM (active); in assay [2], 13.4 nM (active); in assay [3], 12.3 nM (active); in assay [6], 10.8 nM (active). Further, the result in assay [5], in assay [4] and in assay [7] was inactive.

On to `C=CC[C@]1(O)CC[C@H]2[C@@H]3CCC4=CCCC[C@@H]4[C@H]3CC[C@@]21C`, for which the outcome in assay [1], in assay [2], in assay [3] and in assay [6] was inactive.

With `CO[C@H]1[C@@H](O)C[C@H](O[C@H]2[C@@H](O)C[C@H](O[C@H]3[C@@H](O)C[C@H](O[C@H]4CC[C@@]5(C)[C@H](CC[C@@H]6[C@@H]5C[C@@H](O)[C@]5(C)[C@@H](C7=CC(=O)OC7)CC[C@]65O)C4)O[C@@H]3C)O[C@@H]2C)O[C@@H]1C`, the concentration at half-maximal activity (AC50) in assay [1] was 109 nM (active); in assay [2], 101 nM (active); in assay [3], 98.4 nM (active); in assay [6], 83.6 nM (active). The result in assay [5] and in assay [7] was inactive.

Consider `O=[N+]([O-])/C=C/c1ccccc1`, for which the result in assay [1], in assay [2], in assay [5], in assay [4] and in assay [7] was inactive.

`Nc1ccccc1C(=O)O`: the call in assay [1], in assay [2], in assay [5], in assay [4], in assay [6] and in assay [7] was inactive.

In the case of `O=[N+]([O-])[O-].[Tl+]`, the compound was classed as inactive in assay [1], in assay [2], in assay [3] and in assay [6].

In the case of `O=C(CCl)C(Cl)Cl`, the call in assay [1], in assay [2] and in assay [6] was inactive. The concentration at half-maximal activity (AC50) is 6250 nM (active) in assay [3], 29000 nM (active) in assay [4] and 26100 nM (active) in assay [7].

For `O=C(OCCN1CCCCC1)C(O)(c1ccccc1)c1ccccc1`, the outcome in assay [1], in assay [5], in assay [4] and in assay [7] was inactive. Besides, the half-maximal activity concentration (AC50) in assay [2] was 42400 nM (active).

The values are drawn from PubChem BioAssay (EPA / NIEHS).
